Experiment [1] deals with Glutaminase kidney isoform, mitochondrial (Homo sapiens) (UniProt O94925). Briefly: qHTS for Inhibitors of Glutaminase (GLS): LOPAC Validation (AID 624146). Note: nearly all actives have a fitted effect of over 60% in size. Note: potency is the fitted concentration of half-maximal effect. In short, it runs like this:
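Compounds were pin-transferred onto hKGA, after which L-glutamine (1 mM solution) and a detection mix of glutamate oxidase, HRP and Amplex Red were added. Initial and 30 min RT fluorescence reads were collected.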
(In general: In qHTS, concentration-response curves come from the screen itself.)

Experiment [2] can be described thus: qHTS of Trypanosoma Brucei Inhibitors: LOPAC Validation (AID 624147). In short, it runs like this:
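ADP (130 uM final) triggers the TbPYK reaction after compound addition; incubation is 45 min at room temperature. Kinase-Glo Plus is then added and luminescence imaged. Normalized data are fitted to concentration-effect curves.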

The target in experiment [3] is Glucagon-like peptide 1 receptor (Homo sapiens) (UniProt P43220). Kind of experiment: qHTS of GLP-1 Receptor Agonists: LOPAC Validation (AID 624148).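 Note: higher luminescence signal means agonism.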 In short, it runs like this: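 HEK293 cells stably co-expressing a cAMP-responsive luciferase reporter and a hypersensitive GLP-1R were plated 12 h at 37 °C and exposed to compounds for 4-6 hr at 37 °C, 5% CO2. Luminescence was read 12 min after adding detection reagent.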

Experiment [4] in a line: qHTS of Nrf2 Activators: LOPAC Validation (AID 624149). In short, it runs like this: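 AREc32 cells carrying an ARE-driven firefly luciferase were grown overnight in OPTI-MEM with 5% FBS, then exposed to compounds for 24 hr at 37 deg C. Luciferase signal was read after 30 min with Steady-Glo at RT.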
Experiment [5] is described as follows: HTS Assay for Allosteric Antagonists of the Human D2 Dopamine Receptor: Hit Validation in HTRF (AID 624455).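 Note: stable D1 dopamine receptor cell line scored for blocking the D1 response.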 In short, it runs like this:
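Hits were examined in an HTRF assay using cells stably expressing the D1 dopamine receptor, scoring inhibition of the D1-mediated response. The preceding primary screen tracked calcium flux after an EC80 dopamine addition in force-coupled, inducible Hek293 Trex D2 cells.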

Results filed as inconclusive are left out. Activity calls are given as the source filed them. Calls come from the whole dose curve; as a rule, active = well fitted curve in the direction sought with a large enough effect; inconclusive = small, poorly fitted or top-dose-only effect, or another doubt; inactive = no such curve, though single readings can be large; an effect the other way counts as inactive or inconclusive.

Glucagon-like peptide 1 receptor (Homo sapiens), sequence (P43220 whole entry, looked up): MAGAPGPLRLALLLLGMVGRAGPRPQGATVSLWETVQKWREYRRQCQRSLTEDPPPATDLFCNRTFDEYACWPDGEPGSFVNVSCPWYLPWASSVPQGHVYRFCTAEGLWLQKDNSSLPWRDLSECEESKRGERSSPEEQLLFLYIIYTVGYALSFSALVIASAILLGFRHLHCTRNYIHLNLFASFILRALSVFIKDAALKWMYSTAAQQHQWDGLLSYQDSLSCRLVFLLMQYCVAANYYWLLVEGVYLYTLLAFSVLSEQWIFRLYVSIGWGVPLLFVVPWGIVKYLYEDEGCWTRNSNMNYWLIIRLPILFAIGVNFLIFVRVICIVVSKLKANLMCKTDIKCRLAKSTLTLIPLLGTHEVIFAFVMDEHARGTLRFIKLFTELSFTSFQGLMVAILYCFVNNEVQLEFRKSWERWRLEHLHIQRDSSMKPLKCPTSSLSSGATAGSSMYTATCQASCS
Glutaminase kidney isoform, mitochondrial (Homo sapiens), sequence (O94925 whole entry, looked up, canonical isoform): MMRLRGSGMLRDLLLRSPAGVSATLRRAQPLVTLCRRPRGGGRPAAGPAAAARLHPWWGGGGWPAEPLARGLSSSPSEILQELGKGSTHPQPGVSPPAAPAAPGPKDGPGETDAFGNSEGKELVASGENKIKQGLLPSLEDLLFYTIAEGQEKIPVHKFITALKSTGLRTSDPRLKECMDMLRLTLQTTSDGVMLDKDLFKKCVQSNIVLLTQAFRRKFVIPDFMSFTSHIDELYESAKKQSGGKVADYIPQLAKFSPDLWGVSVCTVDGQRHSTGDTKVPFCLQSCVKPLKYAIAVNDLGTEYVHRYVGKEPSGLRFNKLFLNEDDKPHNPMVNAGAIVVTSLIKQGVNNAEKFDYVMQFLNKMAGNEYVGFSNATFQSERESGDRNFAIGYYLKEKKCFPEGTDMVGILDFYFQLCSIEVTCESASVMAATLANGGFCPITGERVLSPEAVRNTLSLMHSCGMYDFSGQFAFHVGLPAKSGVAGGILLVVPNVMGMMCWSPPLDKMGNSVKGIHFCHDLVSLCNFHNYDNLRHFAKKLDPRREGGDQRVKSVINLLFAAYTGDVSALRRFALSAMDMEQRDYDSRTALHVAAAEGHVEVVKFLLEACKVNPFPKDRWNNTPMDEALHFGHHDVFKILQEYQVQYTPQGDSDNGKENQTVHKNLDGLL

Regarding `OC[C@H]1O[C@@H](n2cnc3c(Nc4ccccc4)ncnc32)[C@H](O)[C@@H]1O`, the Potency result in experiment [1], in experiment [2] and in experiment [5] was “inactive” each time. Further, the result in experiment [3] and in experiment [4] was inactive.

Turning to `COc1ccccc1N1CCN(CCN(C(=O)c2ccc(I)cc2)c2ccccn2)CC1`, the Potency result in experiment [1], in experiment [2] and in experiment [5] was “inactive” throughout. Also, the result in experiment [3] and in experiment [4] was inactive.

Turning to `Clc1ccc(N2CCN(Cc3cc4ccccn4n3)CC2)cc1`, the Potency result in experiment [1], in experiment [2] and in experiment [5] was “inactive” throughout. Further, the molecule was called inactive in experiment [3] and in experiment [4].

`O=C(c1cc(O)c(O)c([N+](=O)[O-])c1)c1ccccc1F`: in experiment [1], the Potency is 4.47 µM (active). For the same molecule, the Potency entry in experiment [2] and in experiment [5] was “inactive” throughout. Besides, the molecule was classed as inactive in experiment [3] and in experiment [4].

For the molecule `COc1cc(SC)ccc1C(=O)N1CCC(Cc2ccccc2)CC1`, the Potency entry in experiment [1], in experiment [2] and in experiment [5] was “inactive” each time. The outcome in experiment [3] and in experiment [4] was inactive.

With `CN1CCc2cc(NC(=O)Nc3cccnc3)ccc21`, the Potency entry in experiment [1], in experiment [2] and in experiment [5] was “inactive” throughout. For the same molecule, the result in experiment [3] and in experiment [4] was inactive.

With `O=C(O)c1cc(=O)c2ccccc2[nH]1`, the Potency entry in experiment [1], in experiment [2] and in experiment [5] was “inactive” throughout. Further, the call in experiment [3] and in experiment [4] was inactive.

Consider `CNC(=O)[C@H]1O[C@@H](n2cnc3c(NCc4ccc(N)cc4)ncnc32)[C@H](O)[C@@H]1O`, for which the Potency entry in experiment [1], in experiment [2] and in experiment [5] was “inactive” in each case. Further, the result in experiment [3] and in experiment [4] was inactive.

Turning to `CSc1nc(N)c2ncn([C@@H]3O[C@H](COP(=O)(O)OP(=O)(O)OP(=O)(O)O)[C@@H](O)[C@H]3O)c2n1`, the Potency entry in experiment [1], in experiment [2] and in experiment [5] was “inactive” throughout. The molecule was called inactive in experiment [3] and in experiment [4].

Regarding `C[N+](C)(C)CCOP(=O)(O)OP(=O)([O-])OC[C@H]1O[C@@H](n2ccc(N)nc2=O)[C@H](O)[C@@H]1O`, the Potency result in experiment [1], in experiment [2] and in experiment [5] was “inactive” in each case. The call in experiment [3] and in experiment [4] was inactive.

Take `CN1CCc2ccccc2Cc2[nH]c3ccccc3c2CC1`: the Potency in experiment [1] is 8.91 µM (active). The Potency entry in experiment [2] and in experiment [5] was “inactive” in each case. Also, the molecule was classed as inactive in experiment [3] and in experiment [4].

Turning to `NCCSSCCN`, the Potency entry in experiment [1], in experiment [2] and in experiment [5] was “inactive” throughout. Besides, the molecule was classed as inactive in experiment [3] and in experiment [4].

On to `CN(C)CCC(c1ccc(Cl)cc1)c1ccccn1` (stereo not given), for which the Potency entry in experiment [1], in experiment [2] and in experiment [5] was “inactive” throughout. Moreover, the call in experiment [3] and in experiment [4] was inactive.

In the case of `O=C(Nc1ccccc1)c1cc([N+](=O)[O-])ccc1Cl`, the Potency result in experiment [1], in experiment [2] and in experiment [5] was “inactive” in each case. Besides, the molecule was classed as inactive in experiment [3] and in experiment [4].

For `CN(C)c1ccc(/C=C2\C(=O)Nc3ccccc32)cc1`, the Potency result in experiment [1], in experiment [2] and in experiment [5] was “inactive” throughout. The call in experiment [3] and in experiment [4] was inactive.

On to `O=C(c1ccc(Cl)cc1)N1CCN(c2ccc([N+](=O)[O-])c3ncccc23)CC1`, for which the Potency entry in experiment [1], in experiment [2] and in experiment [5] was “inactive” in each case. For the same molecule, the molecule was called inactive in experiment [3] and in experiment [4].

For the molecule `O=C(O)[C@@H]1C[C@@H](C(=O)O)N1`, the Potency result in experiment [1], in experiment [2] and in experiment [5] was “inactive” each time. Further, the result in experiment [3] and in experiment [4] was inactive.

Regarding `Cn1c(=O)c2[nH]c(-c3ccccc3)nc2n(C)c1=O`, the Potency entry in experiment [1], in experiment [2] and in experiment [5] was “inactive” throughout. The result in experiment [3] and in experiment [4] was inactive.

Take `O=C(O)CNC(=O)C(CS)Cc1ccccc1` (stereo not given): the Potency entry in experiment [1], in experiment [2] and in experiment [5] was “inactive” throughout. The outcome in experiment [3] and in experiment [4] was inactive.

Regarding `c1ccc(-c2ccccn2)nc1`, the Potency entry in experiment [1], in experiment [2] and in experiment [5] was “inactive” in each case. Besides, the molecule was classed as inactive in experiment [3] and in experiment [4].

Take `COc1ccccc1CNCCCCCCNCCCCCCCCNCCCCCCNCc1ccccc1OC`: the Potency result in experiment [1], in experiment [2] and in experiment [5] was “inactive” in each case. The molecule was called inactive in experiment [3] and in experiment [4].

With `NC(=O)C1=CN(C2OC(COP(=O)(O)OP(=O)(O)OC[C@H]3O[C@@H](n4cnc5c(N)ncnc54)[C@H](OP(=O)(O)O)[C@@H]3O)C(O)C2O)C=CC1` (stereo not given in full), the Potency result in experiment [1], in experiment [2] and in experiment [5] was “inactive” in each case. For the same molecule, the result in experiment [3] and in experiment [4] was inactive.

On to `O=c1[nH]c2cc(Cl)c(Cl)cc2[nH]c1=O`, for which the Potency entry in experiment [1], in experiment [2] and in experiment [5] was “inactive” throughout. Further, the molecule was called inactive in experiment [3] and in experiment [4].

For `Ic1ccc(N2CCN(Cc3c[nH]c4ncccc34)CC2)cc1`, the Potency entry in experiment [1], in experiment [2] and in experiment [5] was “inactive” in each case. Further, the result in experiment [3] and in experiment [4] was inactive.

Turning to `COc1cc(C(O)CO)ccc1OS(=O)(=O)O` (stereo not given), the Potency entry in experiment [1], in experiment [2] and in experiment [5] was “inactive” in each case. Besides, the molecule was classed as inactive in experiment [3] and in experiment [4].

Consider `C[N+]1(C)CCC(OC(=O)C(c2ccccc2)c2ccccc2)CC1`, for which the Potency entry in experiment [1], in experiment [2] and in experiment [5] was “inactive” each time. The outcome in experiment [3] and in experiment [4] was inactive.

For the molecule `O=P(O)(O)C(Cl)(Cl)P(=O)(O)O`, the Potency result in experiment [1], in experiment [2] and in experiment [5] was “inactive” throughout. The molecule was classed as inactive in experiment [3] and in experiment [4].

`CO/N=C(\C(=O)N[C@@H]1C(=O)N2C(C(=O)O)=C(COC(C)=O)CS[C@H]12)c1csc(N)n1`: the Potency result in experiment [1], in experiment [2] and in experiment [5] was “inactive” throughout. Also, the molecule was classed as inactive in experiment [3] and in experiment [4].

For `CC1(C)CCC=[N+]1[O-]`, the Potency entry in experiment [1], in experiment [2] and in experiment [5] was “inactive” throughout. Also, the molecule was called inactive in experiment [3] and in experiment [4].

`CNCC[C@H](Oc1ccc(C(F)(F)F)cc1)c1ccccc1`: the Potency entry in experiment [1], in experiment [2] and in experiment [5] was “inactive” throughout. Also, the call in experiment [3] and in experiment [4] was inactive.

Take `Clc1ccc(N2CCN(Cc3c[nH]c4ncccc34)CC2)cc1`: the Potency result in experiment [1], in experiment [2] and in experiment [5] was “inactive” in each case. In addition, the call in experiment [3] and in experiment [4] was inactive.

`NCC1OC(O[C@H]2[C@H](O)[C@@H](OC3C(O)C(N)CC(N)C3OC3OC(CO)C(O)C(O)C3N)O[C@@H]2CO)C(N)C(O)C1O` (stereo not given in full): the Potency result in experiment [1], in experiment [2] and in experiment [5] was “inactive” each time. For the same molecule, the molecule was called inactive in experiment [3] and in experiment [4].

Values taken from PubChem BioAssay (NCATS).
